Source: the supplement of paper PMC10681739

Target: T1, ETS1 (UniProt P14921)
T1 sequence: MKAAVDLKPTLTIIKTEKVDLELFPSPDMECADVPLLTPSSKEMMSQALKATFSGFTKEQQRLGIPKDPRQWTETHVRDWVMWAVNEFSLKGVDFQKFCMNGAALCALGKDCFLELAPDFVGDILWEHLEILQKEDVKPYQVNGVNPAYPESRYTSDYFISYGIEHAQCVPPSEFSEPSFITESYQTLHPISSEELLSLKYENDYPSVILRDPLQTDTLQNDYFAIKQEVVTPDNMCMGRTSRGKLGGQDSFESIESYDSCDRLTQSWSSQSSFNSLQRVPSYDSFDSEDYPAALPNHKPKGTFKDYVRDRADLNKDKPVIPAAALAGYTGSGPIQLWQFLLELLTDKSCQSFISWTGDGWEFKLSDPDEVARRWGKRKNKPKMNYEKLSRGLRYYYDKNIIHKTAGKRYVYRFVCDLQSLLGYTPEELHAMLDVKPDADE
Test: ETS1 binding intensity (PBM fluorescence) in presence of RUNX1, normalised to ETS1-only experiment (arbitrary fluorescence units); higher = stronger binding
Conditions: ETS1 concentration 1 nM; RUNX1 concentration 25 nM
Experimental: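 Cooperative genomic-context PBM: 36-bp genomic probes with neighbouring ETS1 and RUNX1 sites, double-stranded on Agilent 4x180k arrays. Full-length recombinant human ETS1 (1 nM) was incubated alone or with RUNX1 (25 nM) and detected with anti-ETS1 antibody plus Alexa488 secondary. Value is the median fluorescence intensity over 4 replicate spots; the ETS1+RUNX1 data were normalised to the ETS1-only data using probes without RUNX1 sites. The 36-bp variable region sits on the array probe with constant linker/primer flanks that are not printed.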

Sequence | ETS1 binding intensity
GGCCGGCTTCCGGGGCGGGTGGAAAGGAGCCACAAG | 498
CACCCGAACGGAAACACCTGCGGCTGAGGGGAGGGG | 1110
GCTTCTTCCGGCCGGGCCGAGAGGTGGTTACATTCG | 700
GCAGAAACAGGAAGAGACAGGGCTGACCGCAGCAGG | 6300
TGACTTCCTCCTCTTCACTAACAGAAACCTCAATTT | 526
GCTGCAAGGCGGAAGCAGCGCGGTCGGACGGGCATG | 2400
GGCTTCCTGCCCAACTACCAAGAAAAAGCCACAAAG | 962
AGGGACCCGGATGTCTGGTCTGCGGCTGCTCCTCTA | 2120
GAAGCCCAACAGGATGCCGAGTAACCACCCACTGAA | 1120
AGTTTCTCCAGGAAGCGCTGAGGTTTTCTCAGAAGT | 1160
GAGCACAGGAAAAGCTGGTGCCAACCACAAGTGCTT | 1130
TGTTTTTGTTTCCGTTTACAAACCACAACAAAGGTG | 1620
GGGGCCCCGGATGCACTGAGCGGCTGCGGCGCGGCT | 642
CATGCGTCACCTTCCTGTGTGGTCAGCAGTGCTTGC | 468
AGGAGAGGATGTTGCTTGAAGGTGTGGTCTCCTCCA | 462
TCAGGGGTGGGAGGAAGTGGTTAGGATCAGCCTGGG | 3120
CAGGGTGGAAACAGGAAGAGAAACCACACTTAACCT | 7190
ACCTGAGCAGGAAGTAGCTGAGGTCGCGGTGCAGCA | 3750
CCCTCCTCTTTCGTTTCCTAACCGCAAATTCCATCA | 1720
TCCCCTGTCTTCCGGAGGCTGCGGCGCAGCGGCGCA | 519

Sequence | ETS1 binding intensity
CCTTCCTTCCTGCTGTGTACGTTGTGGTCACAGCAC | 932
GAGTTCCGCCTCGCCGTTTGTCCCTTGCGGTACCCG | 620
TACAGGAACTTCCTGCGCGGCTGCTGTGGTTGCGAG | 1350
GGGCGCGACTTCCGGGGCGGCGGTTGCATCAGATTC | 1780
AGCTGCAGTTGGGCAGGAAACCACAATGTCGAAGAC | 5770
CCCGTTCTCCGGAAGTGCGCGGGTTGGAGCTGAAGC | 5690
CTCCCCCCACGACTTCCCTCTGTGGCCCCGGGCCGC | 645
ACCTGTAGGCGGAAGTCTGTGGCTTTATTTACACAG | 5710
ACACAGGAAGGACGCACGCTCCCGCCCCAACCACAT | 563
TCCTTAATGGTTCCGGCGGCAGGGACCGCAGCGACG | 526
ATGCAGAAGCTACAGGAAGAAGCCGCAGGCCAAGCT | 1120
GCTGCCACTTCCCTTGCTTATTTCATGTGGTTTGGA | 794
TGTTTACTTCCTGGAGGCACTTTGGTTTTTCTTTCT | 325
TTAGGCTCATGGGAAATGTGGTTTCTAAATCGCGGG | 639
TGCCACATCCTGCCCCTCCCCAGGTCTAACCACCAA | 754
CTTGGCGGAAGTGGTGTGGGGGAGGTAGCCCGCAGT | 5600
CACCTGCAGTGAAGAGGATGTGGGCAAAGATTATGC | 2180
ATTCTGCATCCTGTGCTCTTTCCATGAGACCACAAA | 754
GCTTCTGAGGAAGTGCGTTCTGTGGGTAGGTGGAGT | 1000
GCCACATATTTCCTGTGACAACCCTGTGGTGTGGCT | 723
